# This is a sample that favours compounds with a hit; in the whole collection about 11% have one here.
# G9a inh: blocks human histone lysine methyltransferase G9a | Q96KQ7 | hit rate 8.8% among 350,000 | Potency, µM (series often up to 102 µM), without a hit: at the highest dose activity, negative = inhibition, hits mostly inhibitors | G9a H3K9 monomethylation, AlphaScreen, 2 h; also: % is scaled to controls: 0 for no effect and ±100 for the full control effect; nearly all actives have a fitted effect of over 75% in size
#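 AlphaScreen read-out: biotin-H3K9 peptide (500 nM) methylation by 20 nM enzyme with 20 uM SAM, 2 h at room temperature after 15 min compound preincubation; anti-monomethyl H3K9 antibody plus donor/acceptor beads, 10 min dark.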
# L3MBTL1 block: L3MBTL1 (human) inhibition; hit rate 0.66% among 230,000; AlphaScreen L3MBTL1–H3K9me1 peptide binding; Potency, µM (doses to about 57.1 µM), without a hit: at the top dose activity, negative = inhibition, actives largely listed as inhibitors; Q9Y468; also: % is scaled to controls: 0 for no effect and ±100 for the full control effect; nearly all actives have a fitted effect of over 60% in size
#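 L3MBTL1 50 nM + b-AHA-H3(1-15)K9me1 75 nM, 30 min RT; compound added, 30 min RT; streptavidin donor/Ni-chelate acceptor beads 10 ug/mL each final, 30 min RT dark; AlphaScreen read.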
# JMJD2A Tudor: blocks the human JMJD2A Tudor domain | AlphaScreen JMJD2A-Tudor / H3K4me3 peptide binding | Potency, µM (highest dose often 114 µM), for the others: top-dose activity change, negative = inhibition, usual class: inhibitors | hit rate 4.4% among 390,000 | AID 504339; also: % is scaled to controls: 0 for no effect and ±100 for the full control effect; nearly all actives have a fitted effect of over 50% in size
# Target sequence (O75164 whole entry, looked up, the tested form may be a part): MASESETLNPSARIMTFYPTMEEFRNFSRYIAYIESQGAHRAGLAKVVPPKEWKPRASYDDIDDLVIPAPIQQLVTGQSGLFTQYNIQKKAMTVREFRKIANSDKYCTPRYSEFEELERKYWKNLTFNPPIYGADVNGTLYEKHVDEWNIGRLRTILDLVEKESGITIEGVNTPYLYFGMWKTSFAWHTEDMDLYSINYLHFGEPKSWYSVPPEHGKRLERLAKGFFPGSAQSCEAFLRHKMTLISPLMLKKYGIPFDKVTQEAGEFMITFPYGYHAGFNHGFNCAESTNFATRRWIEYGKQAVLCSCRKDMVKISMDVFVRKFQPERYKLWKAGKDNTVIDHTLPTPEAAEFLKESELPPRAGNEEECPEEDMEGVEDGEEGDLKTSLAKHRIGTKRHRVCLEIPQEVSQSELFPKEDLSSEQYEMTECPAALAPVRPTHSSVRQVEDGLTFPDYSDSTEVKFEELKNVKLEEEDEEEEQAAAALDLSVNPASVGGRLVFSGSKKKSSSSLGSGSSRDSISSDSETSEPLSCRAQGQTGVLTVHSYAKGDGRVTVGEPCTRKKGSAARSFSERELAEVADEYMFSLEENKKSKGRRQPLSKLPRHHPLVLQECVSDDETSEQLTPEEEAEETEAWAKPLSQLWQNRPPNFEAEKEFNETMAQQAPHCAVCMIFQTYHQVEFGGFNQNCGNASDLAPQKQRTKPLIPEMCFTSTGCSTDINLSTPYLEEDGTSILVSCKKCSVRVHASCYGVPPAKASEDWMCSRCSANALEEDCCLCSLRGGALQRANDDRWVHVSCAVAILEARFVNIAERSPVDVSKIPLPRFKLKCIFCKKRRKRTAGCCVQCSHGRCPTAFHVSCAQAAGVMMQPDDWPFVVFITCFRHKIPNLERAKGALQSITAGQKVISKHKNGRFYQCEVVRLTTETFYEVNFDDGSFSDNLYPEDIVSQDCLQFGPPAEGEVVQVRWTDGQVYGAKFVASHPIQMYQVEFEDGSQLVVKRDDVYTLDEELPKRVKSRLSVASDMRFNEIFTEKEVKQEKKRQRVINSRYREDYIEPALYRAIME
# HP1b binding inh: blocks HP1-beta chromodomain binding to methylated histone tails | P83916 | AlphaScreen HP1-beta / biotin-H3K9me3 peptide binding | Potency, µM (titrated, usually from 114 µM), inactives show at the top dose activity change, negative = inhibition, hits mostly inhibitors | hit rate 0.56% among 390,000 | AID 540317; also: nearly all actives have a fitted effect of over 70% in size
#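 HP1-beta protein (50 nM final) preincubated 30 min at room temperature with biotinylated H3(1-18)K9me3 peptide (50 nM) in PBS pH 7.4, 0.01% Tween-20, then compound added for 30 min. AlphaScreen streptavidin donor/nickel chelate acceptor beads (10 ug/mL final), 30 min dark, luminescence read.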
# BAZ2B block: inhibitors of human BAZ2B bromodomain | AlphaScreen BAZ2B-H3K14Ac peptide displacement | AID 504333 | Potency, µM (doses to about 114 µM), without a hit: top-dose activity change, negative = inhibition, most hits filed as inhibitors | Q9UIF8 | hit rate 4.4% among 360,000; also: % is scaled to controls: 0 for no effect and ±100 for the full control effect; nearly all actives have a fitted effect of over 60% in size
#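 Multi-concentration screen (max 110 uM) measuring displacement of acetylated histone H3 peptide from BAZ2B by AlphaScreen, using 50 nM protein, 50 nM peptide and 10 ug/mL streptavidin donor plus Ni-chelate acceptor beads.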
# * hit, by the source's call; ? = inconclusive; · = no result shown; ! = not active in a repeat; [ ] = dose if it differs, or a comment. Calls follow the shape of the dose curve; as a rule, active = well fitted inhibition curve with a large enough effect; inconclusive = small, poorly fitted or top-dose-only effect; inactive = no such curve, though single readings can be large or run the other way. Potency is read from the fitted curve at half-maximal effect.
SMILES,G9a inh,L3MBTL1 block,JMJD2A Tudor,HP1b binding inh,BAZ2B block
N#C/C(=N\Nc1ccc(Cl)c(Cl)c1)C(=O)C1CC1,·,·,50.1µM*,?,44.7µM*
O=C(NC(Cc1ccccc1)C(=O)O)/C(=C/c1ccco1)NC(=O)c1cccc([N+](=O)[O-])c1 (stereo unspecified),44.7µM*,·,-11.8%,50.5%,7.7%
Cc1nc(N/N=C/c2cccc(F)c2)cc(N2CCOCC2)n1,-4.6%,-8.9%,-17.9%,24.3%,1.9%
Cn1c(=S)ccc2ccccc21,10µM*,-13.7%,-13.9%,?,-22.4%
COc1ccc(-n2c(=O)c3c(c4cc(OC)ccc4n3C)n(CC(=O)N3CCCC3)c2=O)cc1,-38.1%[59 µM],·,-23.1%,21.6%,?
COc1ccc(-c2cc(=O)oc3c(C)c(OCc4nn[nH]n4)ccc23)cc1,?,7.5%,5.6%,27.7%,-1.1%
CCCOc1ccc(S(=O)(=O)Nc2ccccn2)c2ccccc12,7.8%,-5.0%,0.0%,23.3%,0.3%
CCOc1ccc(C2Nc3ccccc3-c3nnc(SCc4ccccc4)nc3O2)cc1OC (stereo unspecified),-68.6%[59 µM],·,-28.0%,14.6%,-38.0%
COc1ccc2[nH]c(C)c(CCN3C(=O)OC(C)(C)C3(C)O)c2c1 (stereo unspecified),-23.8%[59 µM],-4.7%,-33.3%,10.5%,-6.2%
O=C(CSc1ncccn1)Nc1ccc2[nH]c(=O)[nH]c2c1,14.1µM*,3.3%,-6.2%,25.7%,9.3%
CCn1ccc2cc(S(=O)(=O)N3CCCN(C(=O)Nc4ccc(C)c(F)c4)CC3)ccc21,-0.6%[59 µM],·,-18.5%,11.0%[57 µM],-16.3%
COc1ccc(N2CCN(C(=O)c3cc4c(-c5ccccc5F)nn(C)c4s3)CC2)cc1,11.2µM*,·,11.2µM*,?,·
CCOc1ccc(NC(=S)N(CCc2c(C)[nH]c3ccccc23)Cc2cccnc2)cc1,?,?,?,-8.4%,?
COc1ccccc1N=c1scc(-c2ccc3c(c2)NC(=O)CO3)n1CC1CCCO1 (stereo unspecified),?,·,?,?,44.7µM*
CC(=O)Nc1ccc(S(=O)(=O)N(C)c2ccccc2)cc1,-6.8%[59 µM],12.0%,-6.4%,30.2%,3.5%
CCCc1ccc(C(=O)NNc2ccccc2F)cc1,56.2µM*,8.7%,-9.6%,62.9%,-14.1%
CCOCCCNC(=O)C(Cc1ccccc1)NS(=O)(=O)c1ccc2c(c1)c(=O)n(C)c(=O)n2C (stereo unspecified),-22.9%,·,-2.1%,13.2%,-0.2%
O=C(CCNC(=O)c1ccc(Cl)cc1)NCc1ccco1,·,5.3%,-11.8%,19.6%,·
CCN1/C(=C2\C(=O)N(C)C(=S)N2c2ccccc2)C=Cc2ccccc21,-140.3%[59 µM],·,-28.6%,?,39.8µM*
CC(C)(C)c1ccc(C(=O)Nc2onc3c2CCCC3)cc1,2.1%[59 µM],·,-18.1%,39.2%,1.3%
Cc1ccc(S(=O)(=O)n2nnc3ccccc32)c(C)c1C,50.1µM*,-4.5%,-32.6%,60.3%,?
COc1cc(OC)c(NC(=O)Cn2c(=O)nc(-c3ccccc3)c3ccccc32)cc1Cl,-8.9%[59 µM],·,-16.7%,7.9%,4.1%
CCN(CC)c1ccc(/C=N/O)cc1,?,-4.8%,-21.6%,18.5%,-27.9%
CCOC(=O)C(=NC1CCS(=O)(=O)C1)NNc1ccc(Br)cc1 (stereo unspecified),10µM*,-12.0%,?,13.6%,?
c1cc2c(cc1C1CCCCC1)c1c3n2CCN=C3CCC1,?,8.4%,?,-10.0%,0.1%
SMILES,G9a inh,L3MBTL1 block,JMJD2A Tudor,HP1b binding inh,BAZ2B block
COc1ccc(CCN(C)Cc2ccc(OC)c(OCc3ccccc3)c2)cc1OC,?,-4.1%,3.16µM*,-51.9%,?
COc1ccccc1C(=O)Nc1ccc2c(c1)nc1n2CCN(C2CCCCC2)C1,31.6µM*,·,?,6.3%,-20.1%[57.1 µM]
Cc1ccccc1Nc1c(-c2cccnc2)nc2ccccn12,4.5%,·,-6.6%[11.4 µM],37.7%,-31.1%
O=C(c1ccccc1)N1CCN(c2ccc([N+](=O)[O-])cc2-n2cccc2)CC1,·,·,?,19.3%,28.2µM*
CC(Oc1cccc(Cl)c1)C(=O)Nc1ccc(S(=O)(=O)NC2=NCCCCC2)cc1 (stereo unspecified),35.5µM*,-1.2%,-17.9%,9.0%,6.3%
CC1CC(C)(C)CC2(C1)NC(=O)N(CC(=O)N1CCN(Cc3ccc(C#N)cc3)CC1)C2=O (stereo unspecified),50.1µM*,0.3%,-12.2%,-6.1%,-6.5%
CCCc1nc2c(sc3nc4c(cc32)COC(C)(C)C4)c(=O)o1,22.4µM*,4.9%,-4.1%,43.3%,?
COc1ccc(Cc2nnc(N/N=C/c3ccc(O)cc3)[nH]c2=O)cc1OC,88.6%[59 µM],17.8µM*,25.1µM*,18.9%,7.08µM*
O=[N+]([O-])c1ccccc1OCCCn1cnc2ccccc21,-143.4%[59 µM],0.9%,0.794µM*,?,22.4µM*
Cc1cccc(S(=O)(=O)N2CCN(S(=O)(=O)c3ccc4c(c3)OCCO4)CC2)c1,·,·,-13.7%,·,·
CCCC(=O)NC(=S)Nc1cccc(-c2nc3ncccc3o2)c1,22.4µM*,0.4%,-3.5%,41.5%,-33.8%
CC/C(=N/Nc1ccc(Cl)cc1)c1cnnc(SC)n1,5.62µM*,-0.5%,?,43.0%,-33.2%
Cc1nc(NC(=O)C2CC2)sc1C(=O)Nc1ccccc1,·,-0.8%,-7.5%,16.1%,5.4%
Cc1ccccc1NC(=O)Cn1cc(C(=O)c2ccco2)c2ccccc21,-28.2%[59 µM],·,-24.1%,7.5%,?
COc1ccc(CN(C)CCc2ccccn2)cc1OC,3.16µM*,-27.1%,35.5µM*,-45.5%,31.6µM*
CCCCCc1c(O)c2ccccc2[nH]c1=O,8.1%[59 µM],-1.8%,-17.6%,9.7%,12.3%
Cc1ccn(-c2cc(O)c(-n3ccc(C)n3)cc2O)n1,3.55µM*,-3.2%,?,?,-2.4%
Cc1ccc(C(=O)NCCC(C)C)cc1NC(=O)c1nsc2ccccc12,6.9%[59 µM],·,-7.1%,23.7%[57 µM],0.1%
Cc1nnc(Sc2cc(NCCO)c([N+](=O)[O-])c3nonc23)s1,2µM*,2.2%,?,12.6µM*,-20.4%
Cc1ccc(/C=c2\sc3nc(-c4cccs4)nn3c2=O)o1,17.8µM*,?,?,0.3%,-32.5%
CN1CCN(C(=S)NC(=O)/C=C/c2ccccc2)CC1,50.1µM*,·,-15.3%,21.7%,5.2%
O=[N+]([O-])c1ccc(/C=N/Nc2ccnc3cc(Cl)ccc23)o1,39.8µM*,·,39.8µM*,31.6µM*,28.2µM*
CC1C(=O)NN=C1C(=O)N/N=C\c1ccc(O)cc1O (stereo unspecified),4.5%[59 µM],28.2µM*,39.8µM*,16.2%,11.2µM*
O=[N+]([O-])c1ccc(COc2cccc(CNc3ccc(Br)cc3)c2)cc1,44.7µM*,-12.0%,-28.7%,-1.1%,-36.5%
CN1CCN(CC(=O)N2c3ccc(S(=O)(=O)NCCNC(=O)OC(C)(C)C)cc3C(=O)Nc3cccnc32)CC1,·,·,14.1µM*,?,·
COC(=O)c1ccccc1NC(=S)N(Cc1ccc2c(c1)OCO2)Cc1cc2ccc(OC)cc2[nH]c1=O,0.282µM*,-9.0%,-27.3%[57.1 µM],28.2%,?
CCCCN(CC)C(=O)CSc1nc2ccccc2c(=O)n1Cc1ccco1,-4.8%[59 µM],·,-25.3%,33.2%,-3.5%
